# Experimental data reported in the supplement of paper PMC10849652.
# Targets with a hit are over-represented here; the source holds about 8,800 in all. About 0.5% of all pairs of compound and target were hits. Unmarked numbers belong to inactive results.
# Assays:
# Assay in all cases: log2 fold change, soluble protein after heating vs DMSO (PISA); higher = thermal stabilisation; K562 lysate, 10 uM; active = over 0.2 and 3.5 SD of the protein, either way, in both replicates (recomputed)
# vemurafenib = compound: CCCS(=O)(=O)Nc1ccc(F)c(C(=O)c2c[nH]c3ncc(-c4ccc(Cl)cc4)cc23)c1F [vemurafenib]
# Method in brief: (§1)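 K562 pellets were dounce-homogenised in PBS pH 7.4 containing 1 mM MgCl2, and the crude extract, at 1 mg/mL protein, was exposed to 10 μM compound for 30 min. Aliquots were heated for 3 min across 48°C-58°C, pooled, brought to 0.5% NP-40 at 4°C and spun at 21,000xg for 90 min, with the supernatant taken as soluble protein. TMTpro 16plex LC-MS/MS with equalised channel sums quantified that protein. Values are log-two fold changes in thermal stability relative to solvent controls, taken from duplicates.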
# [1] = compound: CCCS(=O)(=O)Nc1ccc(F)c(C(=O)c2c[nH]c3ncc(Cl)cc23)c1F
# Method in brief: as §1
# barasertib = compound: CCN(CCCOc1ccc2c(Nc3cc(CC(=O)Nc4cccc(F)c4)[nH]n3)ncnc2c1)CCOP(=O)(O)O [barasertib]
# Method in brief: as §1
# [2] = compound: CC[C@@H]1C(=O)N(C)c2cnc(Nc3ccc(C(=O)NC4CCN(C)CC4)cc3OC)nc2N1C1CCCC1
# Method in brief: as §1
# volasertib = compound: CC[C@@H]1C(=O)N(C)c2cnc(Nc3ccc(C(=O)N[C@H]4CC[C@H](N5CCN(CC6CC6)CC5)CC4)cc3OC)nc2N1C(C)C [volasertib]
# Method in brief: as §1
# [3] = compound: CCn1c(C(=O)N(C2CC2)C2CC2)cc2c3c(ncn3C)c(Nc3cc(C)n(C)n3)nc21
# Method in brief: as §1
# [4] = compound: CCn1cc(-c2ccnc3[nH]c(-c4cccc(CN(C)C)c4)cc23)c(-c2ccc(NC(=O)N(C)C)cc2)n1
# Method in brief: as §1
# [5] = compound: CN1CCC(CNc2ccc3ncc(-c4cccc(OC(F)(F)F)c4)n3n2)CC1
# Method in brief: as §1
# saracatinib = compound: CN1CCN(CCOc2cc(OC3CCOCC3)c3c(Nc4c(Cl)ccc5c4OCO5)ncnc3c2)CC1 [saracatinib]
# Method in brief: as §1
# sotrastaurin = compound: CN1CCN(c2nc(C3=C(c4c[nH]c5ccccc45)C(=O)NC3=O)c3ccccc3n2)CC1 [sotrastaurin]
# Method in brief: as §1
# Chain of UniProt P49069 (P49069 whole entry, looked up): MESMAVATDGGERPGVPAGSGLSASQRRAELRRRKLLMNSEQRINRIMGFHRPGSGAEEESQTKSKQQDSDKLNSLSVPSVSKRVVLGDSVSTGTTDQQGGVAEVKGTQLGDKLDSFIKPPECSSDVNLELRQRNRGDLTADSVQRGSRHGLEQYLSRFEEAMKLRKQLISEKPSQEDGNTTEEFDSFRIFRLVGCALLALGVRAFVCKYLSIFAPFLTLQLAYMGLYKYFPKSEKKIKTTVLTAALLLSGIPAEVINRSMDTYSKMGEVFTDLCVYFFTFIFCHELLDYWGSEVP
# Chain of UniProt O95319 (O95319 whole entry, looked up): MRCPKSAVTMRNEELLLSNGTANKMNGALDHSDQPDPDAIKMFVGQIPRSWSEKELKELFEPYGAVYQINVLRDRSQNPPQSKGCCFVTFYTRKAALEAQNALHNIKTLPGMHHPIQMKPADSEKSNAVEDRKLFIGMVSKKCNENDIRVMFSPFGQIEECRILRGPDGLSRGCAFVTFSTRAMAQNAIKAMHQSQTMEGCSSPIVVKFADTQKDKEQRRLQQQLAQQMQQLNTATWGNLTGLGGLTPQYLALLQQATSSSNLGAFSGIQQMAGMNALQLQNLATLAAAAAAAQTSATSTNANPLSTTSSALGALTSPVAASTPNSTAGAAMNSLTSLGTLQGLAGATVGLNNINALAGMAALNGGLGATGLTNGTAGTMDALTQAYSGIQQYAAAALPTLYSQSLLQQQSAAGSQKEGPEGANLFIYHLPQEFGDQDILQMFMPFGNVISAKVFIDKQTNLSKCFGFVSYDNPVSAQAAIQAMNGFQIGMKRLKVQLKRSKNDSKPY
# Chain of UniProt Q96ER9 (Q96ER9 whole entry, looked up): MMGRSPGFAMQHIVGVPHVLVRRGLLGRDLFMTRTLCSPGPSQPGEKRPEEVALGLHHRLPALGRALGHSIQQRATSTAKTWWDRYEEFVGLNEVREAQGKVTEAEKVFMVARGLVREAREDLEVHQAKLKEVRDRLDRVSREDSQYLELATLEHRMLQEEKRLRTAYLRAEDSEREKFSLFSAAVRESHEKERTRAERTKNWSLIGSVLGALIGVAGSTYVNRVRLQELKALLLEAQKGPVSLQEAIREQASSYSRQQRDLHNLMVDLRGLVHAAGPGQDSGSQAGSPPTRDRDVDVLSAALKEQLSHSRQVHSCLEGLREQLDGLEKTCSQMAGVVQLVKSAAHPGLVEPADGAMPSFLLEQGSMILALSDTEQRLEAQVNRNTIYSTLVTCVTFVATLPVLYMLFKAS
# Chain of UniProt Q13535 (Q13535 whole entry, looked up): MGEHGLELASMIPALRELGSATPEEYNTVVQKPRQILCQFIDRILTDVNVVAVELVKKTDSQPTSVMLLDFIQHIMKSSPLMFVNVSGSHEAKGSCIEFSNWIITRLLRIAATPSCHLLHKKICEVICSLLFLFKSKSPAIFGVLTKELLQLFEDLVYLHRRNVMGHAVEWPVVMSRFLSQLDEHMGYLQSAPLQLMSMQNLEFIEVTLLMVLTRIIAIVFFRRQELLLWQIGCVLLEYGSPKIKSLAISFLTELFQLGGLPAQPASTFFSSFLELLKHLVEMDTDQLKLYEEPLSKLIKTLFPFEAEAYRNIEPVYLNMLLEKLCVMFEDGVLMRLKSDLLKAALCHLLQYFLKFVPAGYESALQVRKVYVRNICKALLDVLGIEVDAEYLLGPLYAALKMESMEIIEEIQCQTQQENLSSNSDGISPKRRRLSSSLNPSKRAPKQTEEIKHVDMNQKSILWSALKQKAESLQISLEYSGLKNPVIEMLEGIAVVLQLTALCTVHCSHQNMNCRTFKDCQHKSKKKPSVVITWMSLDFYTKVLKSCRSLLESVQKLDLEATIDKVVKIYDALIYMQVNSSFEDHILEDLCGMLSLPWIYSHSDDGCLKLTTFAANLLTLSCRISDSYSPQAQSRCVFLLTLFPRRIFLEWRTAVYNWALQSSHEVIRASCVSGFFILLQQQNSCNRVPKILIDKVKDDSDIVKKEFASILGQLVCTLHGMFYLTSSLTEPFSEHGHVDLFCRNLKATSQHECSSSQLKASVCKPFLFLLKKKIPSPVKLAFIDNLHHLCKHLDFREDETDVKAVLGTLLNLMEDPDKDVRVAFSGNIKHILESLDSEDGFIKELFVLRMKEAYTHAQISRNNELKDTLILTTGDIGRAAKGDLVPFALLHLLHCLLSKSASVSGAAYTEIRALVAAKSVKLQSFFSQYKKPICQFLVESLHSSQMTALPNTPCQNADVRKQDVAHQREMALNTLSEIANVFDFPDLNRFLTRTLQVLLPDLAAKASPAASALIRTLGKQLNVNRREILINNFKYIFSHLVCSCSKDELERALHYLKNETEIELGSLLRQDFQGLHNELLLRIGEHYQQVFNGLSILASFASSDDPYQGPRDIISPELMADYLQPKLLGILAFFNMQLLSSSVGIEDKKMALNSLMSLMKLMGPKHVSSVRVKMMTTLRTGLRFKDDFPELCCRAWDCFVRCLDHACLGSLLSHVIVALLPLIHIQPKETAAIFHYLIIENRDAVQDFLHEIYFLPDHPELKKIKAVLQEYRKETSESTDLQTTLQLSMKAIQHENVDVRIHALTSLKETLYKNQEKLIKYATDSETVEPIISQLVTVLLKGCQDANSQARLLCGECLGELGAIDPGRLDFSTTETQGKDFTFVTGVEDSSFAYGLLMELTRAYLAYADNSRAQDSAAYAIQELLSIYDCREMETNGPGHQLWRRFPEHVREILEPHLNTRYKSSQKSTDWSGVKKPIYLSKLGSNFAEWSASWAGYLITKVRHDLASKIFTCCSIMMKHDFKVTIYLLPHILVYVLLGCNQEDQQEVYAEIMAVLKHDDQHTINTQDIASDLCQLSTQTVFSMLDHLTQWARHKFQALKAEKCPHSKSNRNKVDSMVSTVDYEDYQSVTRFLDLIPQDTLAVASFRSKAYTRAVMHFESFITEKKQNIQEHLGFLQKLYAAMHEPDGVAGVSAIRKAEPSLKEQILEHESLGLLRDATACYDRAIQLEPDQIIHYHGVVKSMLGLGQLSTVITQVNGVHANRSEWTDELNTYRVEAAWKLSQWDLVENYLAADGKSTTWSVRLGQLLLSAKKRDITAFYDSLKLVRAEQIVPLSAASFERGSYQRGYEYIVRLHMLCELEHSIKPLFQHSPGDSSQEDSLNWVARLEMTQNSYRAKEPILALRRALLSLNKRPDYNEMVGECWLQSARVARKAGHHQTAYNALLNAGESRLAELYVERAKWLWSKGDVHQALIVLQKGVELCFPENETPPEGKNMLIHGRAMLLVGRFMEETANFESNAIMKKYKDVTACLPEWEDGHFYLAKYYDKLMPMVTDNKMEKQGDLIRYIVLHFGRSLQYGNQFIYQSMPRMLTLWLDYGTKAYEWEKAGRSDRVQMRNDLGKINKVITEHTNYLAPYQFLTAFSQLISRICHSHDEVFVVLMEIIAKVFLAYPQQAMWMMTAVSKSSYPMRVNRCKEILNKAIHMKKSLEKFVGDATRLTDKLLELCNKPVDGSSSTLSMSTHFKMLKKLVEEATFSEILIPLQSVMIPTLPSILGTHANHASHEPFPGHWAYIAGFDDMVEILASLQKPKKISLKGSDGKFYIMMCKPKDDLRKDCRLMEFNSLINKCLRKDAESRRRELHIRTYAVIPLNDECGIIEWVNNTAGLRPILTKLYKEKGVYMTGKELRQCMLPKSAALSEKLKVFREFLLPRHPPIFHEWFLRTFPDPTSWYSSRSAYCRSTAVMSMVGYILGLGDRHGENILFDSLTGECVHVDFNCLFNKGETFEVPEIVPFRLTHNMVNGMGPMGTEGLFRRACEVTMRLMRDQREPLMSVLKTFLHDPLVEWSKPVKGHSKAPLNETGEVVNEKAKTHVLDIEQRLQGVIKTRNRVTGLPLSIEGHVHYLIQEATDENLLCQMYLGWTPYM
# Chain of UniProt Q96RR4 (Q96RR4 whole entry, looked up): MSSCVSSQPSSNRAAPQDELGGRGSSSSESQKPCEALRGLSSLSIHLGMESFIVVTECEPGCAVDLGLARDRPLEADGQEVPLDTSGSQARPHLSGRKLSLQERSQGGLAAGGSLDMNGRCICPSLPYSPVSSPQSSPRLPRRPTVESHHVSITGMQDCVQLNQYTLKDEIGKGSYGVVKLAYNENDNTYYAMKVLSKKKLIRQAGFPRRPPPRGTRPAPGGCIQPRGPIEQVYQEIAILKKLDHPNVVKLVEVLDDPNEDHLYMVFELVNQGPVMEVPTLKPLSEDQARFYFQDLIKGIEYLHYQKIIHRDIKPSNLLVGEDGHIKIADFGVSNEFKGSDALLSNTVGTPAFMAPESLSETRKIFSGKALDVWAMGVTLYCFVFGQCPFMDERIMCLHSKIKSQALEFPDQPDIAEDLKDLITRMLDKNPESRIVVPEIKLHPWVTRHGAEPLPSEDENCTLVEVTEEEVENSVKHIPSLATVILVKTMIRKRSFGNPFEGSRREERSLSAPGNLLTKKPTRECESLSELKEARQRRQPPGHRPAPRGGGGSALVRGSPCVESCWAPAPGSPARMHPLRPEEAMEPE
# Chain of UniProt Q96B23 (Q96B23 whole entry, looked up): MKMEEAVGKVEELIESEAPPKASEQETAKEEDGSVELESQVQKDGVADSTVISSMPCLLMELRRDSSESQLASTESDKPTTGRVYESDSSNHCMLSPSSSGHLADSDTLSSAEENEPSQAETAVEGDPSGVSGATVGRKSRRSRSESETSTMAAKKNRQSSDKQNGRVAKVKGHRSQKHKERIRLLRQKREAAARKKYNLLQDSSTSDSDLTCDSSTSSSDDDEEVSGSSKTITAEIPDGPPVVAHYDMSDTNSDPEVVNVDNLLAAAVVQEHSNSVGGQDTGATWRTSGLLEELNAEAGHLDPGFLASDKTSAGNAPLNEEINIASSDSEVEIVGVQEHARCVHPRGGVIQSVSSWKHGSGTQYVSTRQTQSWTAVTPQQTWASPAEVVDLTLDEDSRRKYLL
# Chain of UniProt P46527 (P46527 whole entry, looked up): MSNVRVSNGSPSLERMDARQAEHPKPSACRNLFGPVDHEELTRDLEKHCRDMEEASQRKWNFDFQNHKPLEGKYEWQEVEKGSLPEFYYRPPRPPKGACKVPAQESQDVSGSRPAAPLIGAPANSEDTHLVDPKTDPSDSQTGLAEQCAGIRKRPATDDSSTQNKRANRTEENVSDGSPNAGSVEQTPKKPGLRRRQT
Target,log2 fold change (vemurafenib),log2 fold change [1],log2 fold change (barasertib),log2 fold change [2],log2 fold change (volasertib),log2 fold change [3],log2 fold change [4],log2 fold change [5],log2 fold change (saracatinib),log2 fold change (sotrastaurin)
CDKN1B (UniProt P46527),-0.12,0.004,-0.032,0.063,-0.039,0.099,0.118,-0.119,-0.012,0.015
CCNA2 (UniProt P20248),-0.033,-0.004,-0.056,0.022,-0.018,-0.03,-0.183,0.169,0.001,0
CHCHD2 (UniProt Q9Y6H1),0.076,-0.025,0.011,0.102,0.086,0.108,0.16,-0.094,-0.011,0.054
AURKAIP1 (UniProt Q9NWT8),0.043,-0.124,0.055,0.071,0.043,-0.129,-0.027,0.129,0.023,-0.055
BRD2 isoform 2 (UniProt P25440),0.033,-0.153,-0.053,0.548 (active),0.369,0.042,0.617 (active),-0.066,-0.047,-0.1
ATR (UniProt Q13535),0.059,0.013,0,0.017,-0.13,0.018,-0.307,0.337,0.018,0.081
CDK5RAP2 (UniProt Q96SN8),-0.023,-0.186,0.071,0.029,-0.3,0.001,0.016,-0.067,0.027,-0.008
ATM (UniProt Q13315),-0.063,-0.004,0.041,0.005,-0.078,0.021,-0.089,0.071,-0.011,0.032
CHD4 isoform 2 (UniProt Q14839),0,0.002,0.028,-0.003,-0.002,0.022,-0.054,-0.017,0.002,0.02
C18orf25 (UniProt Q96B23),-0.014,0.014,0.004,0.1,-0.013,-0.059,-0.035,0.015,-0.032,0.009
CAMKK2 (UniProt Q96RR4),-0.07,-0.026,0.003,0.176,0.075,0.057,0.003,0.002,-0.017,0.069
CELF2 isoform 3 (UniProt O95319),0.082,0.013,0.031,0.096,-0.05,0.001,0.074,-0.095,0.021,-0.023
CHD3 isoform 3 (UniProt Q12873),-0.033,0.009,0.035,-0.02,-0.018,-0.039,-0.066,-0.027,0.001,0.004
CAMLG (UniProt P49069),-0.027,0,-0.021,0.026,0.002,-0.089,0.257 (active),-0.04,-0.026,-0.002
CCDC51 (UniProt Q96ER9),0.001,-0.008,0.027,-0.005,0.002,-0.009,0.262 (active),-0.422 (active),-0.034,-0.072
